# This is a sample that favours compounds with a hit; in the whole collection about 19% have one here.
# DT40 TDP1 CPT – DT40-hTDP1 cell growth loss with CPT | chicken DT40 Tdp1-/-;hTDP1 cells + 20 nM CPT, ATP luminescence, 48 h | Potency, µM (titrated, usually from 46.2 µM), inactives show at the highest dose activity change, negative = growth inhibition, most hits filed as inhibitors | 12% of 420,000 active | AID 686979; also: nearly all actives have a fitted effect of over 55% in size
#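 Chicken DT40 Tdp1-/- cells stably complemented with human TDP1 were seeded at 400 cells/well in medium containing 20 nM camptothecin, exposed to pin-transferred compounds, and grown at 37 °C for at least 48 hr. Viability was read as ATP luminescence.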
# DT40 TDP1 no CPT – qHTS for Inhibitors of human tyrosyl-DNA phosphodiesterase 1 (TDP1): qHTS in cells in absence of CPT; 15% of 420,000 active; Potency, µM (highest dose often 46.2 µM), inactives show at the highest dose activity change, negative = growth inhibition, most hits filed as inhibitors; DT40 Tdp1-/- hTDP1 cells, no CPT, ATP luminescence, 48 h; AID 686978, 2013; also: nearly all actives have a fitted effect of over 55% in size
#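 Seeded 400 DT40-hTDP1 cells/well (vehicle DMSO, no 20 nM CPT); pinned compounds; ≥48 hr at 37 °C; CellTiter-Glo luminescence as viability measure.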
# TDP1 inh – blocks human tyrosyl-DNA phosphodiesterase 1; Potency, µM (titrated, usually from 130 µM), for the others: at the highest dose activity change, negative = inhibition, usual class: inhibitors; Q9NUW8; 0.28% of 350,000 active; recombinant TDP1, AlphaScreen DNA substrate cleavage; also: nearly all actives have a fitted effect of over 40% in size
# Target sequence (Q9NUW8 whole entry, looked up): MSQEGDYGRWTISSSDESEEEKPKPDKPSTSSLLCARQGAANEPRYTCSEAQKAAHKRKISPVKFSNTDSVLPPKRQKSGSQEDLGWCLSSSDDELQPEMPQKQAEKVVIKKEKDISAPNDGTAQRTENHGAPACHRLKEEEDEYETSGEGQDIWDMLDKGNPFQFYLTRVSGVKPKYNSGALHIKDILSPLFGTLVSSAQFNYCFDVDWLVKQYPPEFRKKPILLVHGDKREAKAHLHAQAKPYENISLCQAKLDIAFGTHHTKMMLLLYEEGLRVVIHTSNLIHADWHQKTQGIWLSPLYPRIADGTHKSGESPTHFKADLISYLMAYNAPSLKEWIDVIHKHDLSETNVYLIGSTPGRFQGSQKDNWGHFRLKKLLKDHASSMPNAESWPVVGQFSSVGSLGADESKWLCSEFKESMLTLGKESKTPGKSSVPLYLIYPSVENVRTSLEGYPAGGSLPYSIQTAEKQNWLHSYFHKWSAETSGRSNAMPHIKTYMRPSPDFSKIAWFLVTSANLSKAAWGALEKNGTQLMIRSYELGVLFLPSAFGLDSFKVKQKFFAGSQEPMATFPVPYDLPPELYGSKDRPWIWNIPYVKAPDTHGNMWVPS
#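 E. coli-derived human Tdp1, 1 nM final. Cpd preinc 15 min RT; substrate 15 nM final, 5 min RT; AS bead mix 10 ug/ml final, 10 min RT. Signal loss = tyrosine-FITC cleavage. No-enzyme wells = max signal.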
# RORg inh – ROR gamma (mouse) transcription inhibition. P51450. Drosophila S2 Gal4-RORgamma UAS-luciferase reporter, 20 h. Potency, µM (highest dose often 53.6 µM), for the others: at the top dose activity change, negative = inhibition, actives largely listed as inhibitors. 5.4% of 310,000 active; also: nearly all actives have a fitted effect of over 60% in size
#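 Drosophila S2 cells stably expressing Gal4-DBD/mouse RORγ fusion under metallothionein promoter plus UAS-luciferase; compound 1 h, then 700 uM CuSO4 induction for 20 h at ambient temperature; inhibition read as reduced luminescence.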
# Gal4-VP16 FLuc – Gal4-VP16 reporter inhibition counter-screen. Drosophila S2 Gal4-VP16 UAS-luciferase, luminescence, 20 h. Potency, µM (doses to about 53.6 µM), inactives show at the highest dose activity, negative = inhibition, most hits filed as inhibitors. 3.5% of 310,000 active. AID 2546;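 also: Gal4-VP16 expression switched on by copper sulfate through the metallothionein promoter; nearly all actives have a fitted effect of over 50% in size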
# * marks the source's active call; other numbers are inactive results; ? = inconclusive; . = not tested or not shown; ! = not confirmed by another sample; [ ] = another dose, or the depositor's remark. Calls follow the shape of the dose curve; as a rule, active = well fitted curve in the direction sought with a large enough effect; inconclusive = small, poorly fitted or top-dose-only effect, or another doubt; inactive = no such curve, though single readings can be large; an effect the other way counts as inactive or inconclusive. % is scaled to controls: 0 for no effect and ±100 for the full control effect; potency is read from the fitted curve at half-maximal effect.
SMILES,DT40 TDP1 CPT,DT40 TDP1 no CPT,TDP1 inh,RORg inh,Gal4-VP16 FLuc
COc1ccc(NC(=O)CSc2nnc(Cn3cnc4ccccc43)n2C)cc1,7%,2%,-8%,-7%,-5%
O=C(c1ccccc1Cl)N1CCC(O)(c2cccnc2)CC1,6%,26%,-7%,36%,-16%
O=C(/C=C/c1ccccc1)Nc1nc2n(n1)C(c1ccc(Cl)cc1)C=C(c1ccccc1)N2 (configuration not stated),21µM*,23µM*,3%,.,.
O=C(OCc1ccc(COC(=O)c2ccccn2)cc1)c1ccccn1,0%,-18%,5%,17%,4%
COc1ccc(/C=C/c2ccnc3ccccc23)c(OC)c1,22µM*,18µM*,.,.,.
CC1CCCN1c1ccnc2cc(Cl)ccc12 (configuration not stated),29µM*,16µM*,.,.,.
Cc1ccc(Cl)cc1NC(=O)CN1C(=O)COc2ccc(S(=O)(=O)N3CCCCCC3)cc21,-20%,?,-5%,.,.
O=C(N/N=C\c1cc2c(cc1Cl)OCO2)c1cccnc1,-7%,1%,-5%,9%,-5%
COC(=O)C[C@H]1c2ccccc2S(=O)(=O)N1c1cccc(OC)c1,?,-18%,.,.,.
C[C@@H](CN1CCC(Cc2ccccc2)CC1)[C@@H](O)c1ccc(O)cc1,23µM*,7.3µM*!,10%[56.1 µM],13%,-10%
COc1cccc(/C=C/c2nc(C#N)c(NC3CCCCC3)o2)c1,?,4.1µM*,0%,.,.
CCOC(=O)CNC(=O)c1cn(C)c(=O)c2cc(OC)c(OC)cc12,1%,-15%,-11%,-7%,-2%
CCNC(=S)NNC(=O)c1cc(C2CC2)nc2ccccc12,?,-16%,10%,0.71µM*,?
CCOc1ccc(NC(=O)c2c(NC(=O)c3ccccc3F)sc3c2CCC3)cc1,-3%,-14%,-1%[12.3 µM],.,.
Cc1ccnc(NS(=O)(=O)c2ccc(NC(=O)C34CC5CC(C)(CC(C)(C5)C3)C4)cc2)n1,-17%,-6%,-5%,40%,4%
Fc1ccc(CNn2cnnc2SCc2ccc(F)cc2)cc1,?,-22%,4%[56.1 µM],?,2%
COc1ccc(CN2C(=O)C(C)Nc3ncnc(N4CCN(c5ccccn5)CC4)c32)cc1 (configuration not stated),?,23µM*,5%,.,.
CC1CCc2cc(F)ccc2N1C(=O)C12CCC(C)(C(=O)O1)C2(C)C (configuration not stated),-23%,?,5%,-5%,-7%
Cc1ccc(CCNC(=O)CN(c2ccc(C)cc2)S(=O)(=O)c2c(C)noc2C)cc1,?,16µM*,2%,-1%,-1%
CCCCCCCCCCCCN1C/C(=C\C(=O)OCC)c2ccccc2S1(=O)=O,16µM*,11µM*,.,11%,-8%
COc1ccccc1-c1cn[nH]c1-c1ccc(OCc2ccccc2)cc1O,0%,?,.,6.3µM*,?
CCOc1ccc(OCC)c(Nc2cc(C)nc3nc(C)nn23)c1,18µM*,?,-5%,-30%,-10%
CCC(=O)NC(c1ccc(C)s1)c1cc(Cl)c2cccnc2c1O (configuration not stated),.,.,0%,.,.
CC(C)(C)OC(=O)N1CCC(NC(=O)c2[nH]cnc2C(=O)Nc2ccc(Br)cc2F)CC1,21µM*,18µM*,.,.,.
CCN(CC)S(=O)(=O)c1cccc(C(=O)N[C@H](C(=O)NCc2ccc(Cl)cc2)C(C)C)c1,23µM*,15µM*,-4%,12%,3%
SMILES,DT40 TDP1 CPT,DT40 TDP1 no CPT,TDP1 inh,RORg inh,Gal4-VP16 FLuc
Clc1ccc(/C=N/Nc2nc(Cl)nc3ccccc23)cc1,?,?,7%,-22%,?
O=C(CCc1ccccc1)Nc1ccccc1F,3%,-12%,2%,3%,-8%
COc1ccccc1N1CCN(C/C(O)=C(\C#N)c2nc(-c3ccccc3)cs2)CC1,-2%,-10%,-6%,10%[0.365 µM],.
Cc1ccnc(N/N=C/c2ccccc2)n1,12%,-21%,4%,?,?
N#C/C(=N\Nc1ccc(S(=O)(=O)N2CCc3ccccc32)cc1)C(N)=S,-18%,12µM*,11%,11µM*,?
CC(c1n[nH]c(=S)n1-c1ccc(Cl)cc1)N(C)C (configuration not stated),-3%,-2%,1%,13µM*,-10%
CCOC(=O)N1CCN(Cc2nc3cc(NC(=O)c4cccc(C)c4)ccc3n2C(C)C)CC1,0.92µM*,0.73µM*,7%,.,.
O=C(COCc1cc(-c2ccc3c(c2)OCO3)on1)N1CCN(c2ccc(F)cc2)CC1,-1%,?,2%,1%,-14%
Cc1ccc(C(=O)C(C)OC(=O)CN2C(=O)NC3(CCCC3)C2=O)cc1C (configuration not stated),-1%,-6%,5%,.,.
NC(=O)C(c1ccc(Cl)cc1)c1ncc(C(F)(F)F)cc1Cl (configuration not stated),-14%,-16%,3%,0%,-3%
CC(=O)Nc1cccc(NC(=O)CSc2nc(=O)n(Cc3ccncc3)c3c2CCC3)c1,-9%,-1%,-17%[0.505 µM],.,.
Cc1nn(-c2ccccc2)c(N2CCCC2)c1/C=N/NC(=S)Nc1ccccc1C(F)(F)F,?,?,8%,1.4µM*,1µM*
CCCn1c(N)c(C(=O)CSc2ncn[nH]2)c(=O)n(C)c1=O,-19%,-3%,-3%[56.1 µM],.,.
CC(=O)c1cccc(OCC(=O)c2cc(C)n(-c3cc(C)on3)c2C)c1,18µM*,18µM*,6%,?,?
O=C(CCCn1c(=S)[nH]c2cc3c(cc2c1=O)OCO3)N1CCc2ccccc2C1,-12%,-19%,-3%,13µM*,?
CCN(CC)C(=O)C1=C(C)N(Cc2ccccc2)C(=O)C(CC(=O)NCc2cccs2)C1 (configuration not stated),?,-28%,.,.,.
CN(Cc1ccccc1)C(=O)Nc1ccccc1,-15%,-11%,4%,14%,15%
CCOC(=O)C1CCCN(S(=O)(=O)c2ccc(S(N)(=O)=O)cc2)C1 (configuration not stated),-1%,?,0%,-14%,-16%
COc1ccc(NC(=O)COC(=O)c2ccc(-n3nc(C)cc3C)cc2)cc1OC,?,?,1%,.,.
CC1=NN(c2nc3ccccc3[nH]2)C(=O)C1Cc1ccccc1 (configuration not stated),1µM*,1.3µM*,10%,-29%,-13%
CC1(C(=O)NS(=O)(=O)c2ccc(F)cc2F)CCN1C(=O)CCc1ccc(Cl)cc1Cl (configuration not stated),-4%,2%,.,.,.
O=C(CSc1ncnc2sc(-c3ccccc3)cc12)NC1CCS(=O)(=O)C1 (configuration not stated),-52%,15µM*,1%,?,4%

# Assay outcomes deposited in PubChem BioAssay by National Center for Advancing Translational Sciences (NCATS).
